Rows were chosen to be rich in hits. Some 4.6% of all compounds tested hit in one or more screens of this group.
D1 ag = activates the human D1 dopamine receptor; P21728; HEK293 T-REx D1 cells, calcium flux, agonist mode; activation, % at 2 µM; actives 1% (n = 360,000); AID 504660; further: 0% is about no effect
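Tetracycline-induced HEK293 TREx D1 cells, force-coupled to calcium signalling, were dye-loaded with a no-wash calcium kit. Compound was pin-added after a 10 s baseline. Fluorescence was read kinetically at 1 cycle/s for 180 s, with calcium rises flagged as agonism.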
D1 potentiator = human D1 dopamine receptor positive modulation; potentiation, % at 10 µM; AID 504651; HEK293 TREx D1 cells, calcium flux, dopamine EC20 potentiation; actives 0.036% (n = 360,000); P21728; in the data active means potentiation above about 30%; further: 0% is about no effect
TRHR ag = activates the human TRH receptor; P34981; TRHR cells, calcium flux fluo-8, FDSS agonist mode; activation, % at 2 µM; actives 0.18% (n = 360,000); AID 493084; further: 0% is about no effect
Target sequence (P34981 whole entry, looked up): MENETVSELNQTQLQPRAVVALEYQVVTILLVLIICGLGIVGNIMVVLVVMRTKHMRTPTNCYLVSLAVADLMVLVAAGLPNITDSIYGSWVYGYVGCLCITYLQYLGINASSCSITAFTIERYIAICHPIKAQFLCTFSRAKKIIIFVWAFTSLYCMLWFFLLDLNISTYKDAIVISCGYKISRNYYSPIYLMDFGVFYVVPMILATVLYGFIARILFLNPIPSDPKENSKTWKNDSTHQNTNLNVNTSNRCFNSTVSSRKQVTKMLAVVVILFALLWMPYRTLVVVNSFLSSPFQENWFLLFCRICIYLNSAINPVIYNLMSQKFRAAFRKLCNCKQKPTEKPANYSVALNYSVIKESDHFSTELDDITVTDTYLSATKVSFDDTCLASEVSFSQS
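TRHR-expressing cells, plated overnight in medium with 10% serum, were loaded with fluo-8 calcium dye at room temperature. After a 10 s baseline, library compound was pin-added and calcium release was recorded kinetically (ex 480/em 530) as agonist response.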
TRHR PAM = allosteric enhancers of human TRH receptor; enhancement, % at 2 µM; actives 0.66% (n = 360,000); P34981; AID 493056; TRHR cells, fluo-8 calcium fluorescence, EC20 TRH enhancement; in the data active means enhancement above about 30%; further: 0% is about no effect
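TRHR-expressing cells loaded with fluo-8 calcium dye were read kinetically (ex 480/em 530) during compound addition, then stimulated with an EC20 of TRH (10 nM final). Enhancement of the Gq-mediated intracellular calcium response was scored.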
D1 antag = antagonists of human D1 dopamine receptor; P21728; HEK293 TREx D1 cells, calcium flux, dopamine EC80; stronger effect = lower value; activity change, negative = inhibition, % at 10 µM; actives 3.2% (n = 360,000); AID 504652; in the data active means activity change below about -30%; further: on the % scale 0 is the no-effect control and ±100 the full control effect
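Antagonism measured as reduced calcium response to an EC80 dopamine addition following 180 s compound pre-read; cells were inducible HEK293 Trex D1 plated overnight at 30 C, read kinetically at 1 cycle/sec.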
* hit, by the source's call; / = no result shown. Unless noted, no stated cut-off is given here; in the data, active means activation above about 30%; inactive means the rest.

SMILES	D1 ag	D1 potentiator	TRHR ag	TRHR PAM	D1 antag
CCOC(=O)NC(=O)/C(C#N)=C/c1ccc(N(C)C)cc1	31*	-5	10	13	-26
Cc1cc(=O)n(CC(=O)N2CCCc3ccccc32)c2c1c(C)nn2-c1cccc(F)c1	5	-2	0	2	19
Cc1ccc(CNC(=O)C2CCC(=O)N2Cc2ccccc2Cl)cc1 (stereo unspecified)	3	-2	0	5	-4
Cc1ccc(-n2c(=O)c3oc4ccccc4c3n(CC(=O)Nc3ccccc3)c2=O)cc1C	4	-4	1	19	4
Cc1ccc(NC(=S)N(CCN(C)C)Cc2cccs2)cc1	4	-8	0	-1	-36*
C=CCN1C(=O)/C(=C/c2ccc(N(C)C)cc2)S/C1=N\c1nnc(CC)s1	167*	2	53*	7	-27
COc1ccc2nc(N/C(N)=N/C(=S)Nc3ccccc3)nc(C)c2c1	-2	0	0	4	18
O=C(CC1C(=O)N(c2ccccc2)C(=O)N1Cc1ccco1)Nc1ccccc1 (stereo unspecified)	1	-1	0	1	-44*
Cc1nc2nc(SCc3ccccc3)[nH]n2c(=O)c1C	1	-6	-1	-1	-11
O=C(COC(=O)CNC(=O)c1cccc([N+](=O)[O-])c1)Nc1ccccc1OC(F)F	4	2	-1	34*	-8
O=C(NNC(=O)c1ccc(F)c(S(=O)(=O)N2CCOCC2)c1)c1ccc(Br)cc1	2	1	0	7	0
CC(C)CCNC(=O)C1CCN(C(=O)c2cc3sccc3n2Cc2ccc(Cl)cc2)CC1	5	-2	1	-4	-1
CC1CCCCN1c1c(S(=O)(=O)c2ccc(Cl)cc2)cnc2ccccc12 (stereo unspecified)	3	-7	0	-1	4
COc1cccc2sc(N(CCCN(C)C)C(=O)c3ccc(S(=O)(=O)N4CCCc5ccccc54)cc3)nc12	39*	-1	1	1	-13
COc1ccc(O)c(/C=N/n2c(-c3ccco3)csc2=Nc2cccnc2)c1	4	-5	0	-3	-42*
CCc1ccc(CN2CCc3nc(Nc4ccccc4)ncc3C2)cc1	0	0	0	-1	2
CCOc1ccc(N(CC)C(=O)c2cc3c(s2)-c2ccccc2OC3)cc1	5	9	0	6	18
CCOc1ccc(Sc2cc(C(=O)NCCCOC)c3ccccc3n2)cc1	-3	4	-1	-7	4
CCOC(=O)c1ccc(NC(=O)CCn2c(=O)c3cccn3c3ccccc32)cc1	86*	24	-1	1	-16
Cc1cc(=O)oc2ccc(OCC(=O)N(Cc3ccc(F)cc3)Cc3ccco3)cc12	17	-6	0	-5	-42*
CS(=O)(=O)N1CCC(Oc2ccccc2C(=O)N2CCCCC2CO)CC1 (stereo unspecified)	0	1	0	-11	2
c1ccc(-c2cn(-c3ccccc3)c3[n+]2CCS3)cc1	6	-2	0	4	23
CCOc1ccc(-c2nc(CSCC(=O)NCCc3ccc(OCC)c(OCC)c3)c(C)o2)cc1	1	-2	0	1	12
CCc1nc2ccccc2n2c(-c3ccc(C)cc3)c3c(=O)n(C)c(=O)n(C)c3c12	2	-1	0	-4	-17
CC(C1CC1)N(Cc1ccccc1)C(=S)Nc1ccccc1Cl (stereo unspecified)	6	-3	0	-1	-4
SMILES	D1 ag	D1 potentiator	TRHR ag	TRHR PAM	D1 antag
Cc1nn(C(=O)COc2ccccc2)c(C)c1Sc1ccccc1	110*	-2	-1	5	-65*
CS(=O)(=O)c1ccc2nc(NC(=O)Nc3ccc(Cl)c(Cl)c3)sc2c1	8	3	1	-4	-9
COC(=O)c1sc(N)c(C(=O)OC)c1COC(=O)[C@@H](NS(=O)(=O)c1cccc(Cl)c1)C(C)C	-1	2	-1	0	-13
CCOC(=O)C1CCN(c2ncnc3c2[nH]c2cccc(OC)c23)CC1	0	-4	0	9	-11
COc1ccc(-n2c(SCC(=O)Nc3cc(C)cc(C)c3)nc3c(oc4ccccc43)c2=O)cc1	5	-6	1	2	1
N#Cc1ccc(/C=C/C(=O)c2ccco2)cc1	5	-8	0	-4	-4
COc1ccc(-c2nc3cc(NC(=O)COc4ccccc4C)ccc3o2)cc1	10	4	1	-3	-54*
O=C(NCc1ccc2c(c1)OCO2)C1CCC(CNS(=O)(=O)c2cccc3nsnc23)CC1 (stereo unspecified)	1	/	0	3	-52*
O=C(NCC1CCCCC1)c1cc(Br)ccc1Cl	-1	1	1	-3	-32*
CC1CCN(C(=O)CSc2nc(-c3ccc(F)cc3)cc(C(F)(F)F)n2)CC1	1	-1	0	17	-11
CC1(C(=O)CSc2ncn[nH]2)CCC(=O)O1 (stereo unspecified)	2	22	0	1	-43*
O=C(CCC(=O)N1CCN(c2ccccc2F)CC1)N1CCN(c2ccc(F)cc2)CC1	4	-1	0	1	-14
CCOC(=O)C1=C(N)n2c(s/c(=C/c3ccco3)c2=O)=C(C(=O)OC)C1c1ccco1 (stereo unspecified)	50*	2	3	-4	-1
CCCN(CCC)CC(O)Cn1cc(/C=C/C(=O)c2ccccc2)c2ccccc21 (stereo unspecified)	73*	-1	2	-2	-31*
Cc1c(-c2nsc(NC(=O)c3ccc(Cl)cc3)n2)nnn1-c1ccc(C(C)C)cc1	5	-1	0	1	-15
CCOc1ccc(N2C(=O)CC(NC3CCN(C(=O)c4cccc(Cl)c4)CC3)C2=O)cc1 (stereo unspecified)	6	0	0	-3	0
O=C(O)CCc1cc(I)c(Oc2ccc(O)c(I)c2)c(I)c1	85*	-9	2	13	0
Cc1ccc(S(=O)(=O)n2nnc3ccccc32)c(C)c1C	2	3	0	0	8
CCc1cccc(C)c1Nc1c(-c2ccc(N3CCOCC3)cc2)nc2ncccn12	32*	-1	10	0	11
CN1CCN(Cc2cccc(Oc3ccc(Cl)cc3)c2)CC1	15	-6	0	-2	-26
CCC1CCCCN1Cc1cn2c(-c3ccc(Br)cc3)nnc2s1 (stereo unspecified)	0	-4	0	-1	-32*
Cc1cc(Cl)ccc1NC(=O)c1cc(S(=O)(=O)N2CCOCC2)cn1C	4	-6	0	5	-3
Cc1ccn2c(-c3csc(NCc4ccccc4)n3)c(C)nc2c1	8	-17	0	-5	-33*
COc1ccc(CNC(=O)Cc2csc(NC(=O)Nc3ccccc3OC)n2)cc1	0	-1	0	10	-35*
CC1(C)CCC(C)(C)c2cc([S+](=O)([O-])N3CCN([S+](=O)([O-])c4c(F)cccc4F)CC3)ccc21	-1	3	-1	-2	-5
